RGS16-Gao: modulators of RGS16 binding to Galphao, primary screen, biochemical, human proteins, multiplexed bead flow cytometry; 0.38% of 220,000 active; Regulator of G-protein signaling 16 (Homo sapiens) + Guanine nucleotide-binding protein …; AID 1441, 2008; binding response (% of control), % at 10 µM; bead-based flow cytometry RGS16-Galphao binding, fluorescence; actives lie on both sides;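 note: Galphao activated by GDP with aluminum fluoride before binding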
Target sequence (O15492 whole entry, looked up): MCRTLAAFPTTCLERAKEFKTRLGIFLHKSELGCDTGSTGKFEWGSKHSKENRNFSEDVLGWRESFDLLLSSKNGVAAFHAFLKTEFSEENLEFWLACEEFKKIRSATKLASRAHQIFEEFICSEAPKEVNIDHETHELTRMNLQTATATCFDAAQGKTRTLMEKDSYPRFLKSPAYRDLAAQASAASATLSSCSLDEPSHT
Target sequence (P09471 whole entry, looked up): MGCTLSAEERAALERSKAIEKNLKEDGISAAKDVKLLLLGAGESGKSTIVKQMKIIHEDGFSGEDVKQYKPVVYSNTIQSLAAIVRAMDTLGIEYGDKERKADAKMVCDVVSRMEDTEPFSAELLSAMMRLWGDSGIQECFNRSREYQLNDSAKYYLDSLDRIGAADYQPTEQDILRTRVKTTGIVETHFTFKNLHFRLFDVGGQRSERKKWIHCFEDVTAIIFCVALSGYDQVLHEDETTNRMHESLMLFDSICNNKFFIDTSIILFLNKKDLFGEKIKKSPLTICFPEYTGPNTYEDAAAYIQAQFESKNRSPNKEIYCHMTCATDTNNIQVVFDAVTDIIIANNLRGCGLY
Avidin fluor: green autofluorescence of compounds with avidin beads – biophysical, 488/530 nm, flow cytometry, artefact control, profiling panel. compound fluorescence 488/530 nm; active compounds read high. fluorescence (KMESF) at 10 µM. AID 1775, 2009. 0.38% of 220,000 active; in the data active = fluorescence above about 47
GSH fluor: compound fluorescence on glutathione beads, profiling panel, artefact control, biophysical, 488/530 nm, flow cytometry; GSH beads flow cytometry, compound fluorescence 488/530 nm; active compounds read high; fluorescence (KMESF) at 10 µM; 0.25% of 190,000 active; in the data active = fluorescence above about 89;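 note: glutathione beads carrying GST-tagged Bcl family fusion proteins plus one bare bead set; values are compound well signal with DMSO vehicle wells as background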
RGS7-Gao reg: RGS7-Galphao binding modulators, primary screen, biochemical, multiplexed bead flow cytometry. Guanine nucleotide-binding protein G(o) subunit alpha (Homo sapiens), P09471. actives lie on both sides. binding response (% of control), % at 10 µM. 0.35% of 220,000 active; in the data active = binding response below about 49% or above about 150%; inconclusive = no clear call, values can overlap the other calls; inactive = in between;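 note: fluorescent Galphao held in activated GDP-AlF4 state binding bead-coupled RGS7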
Target sequence (P09471 whole entry, looked up): as above
RGS8-Gao reg: RGS8-Galphao binding modulators, primary screen, biochemical, multiplexed bead flow cytometry; Guanine nucleotide-binding protein G(o) subunit alpha (Homo sapiens), P09471; response (percent of control binding), % at 10 µM; 0.34% of 220,000 active; actives lie on both sides; AID 1423, 2008; in the data active = response below about 60% or above about 140%; inactive = in between;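 note: Galphao activated as the GDP aluminium fluoride complex binding bead-coupled RGS8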
RGS4-Gao reg: modulators of RGS4 binding to Galphao, primary screen, biochemical, multiplexed bead flow cytometry; actives lie on both sides; binding response (% of control), % at 10 µM; Guanine nucleotide-binding protein G(o) subunit alpha (Homo sapiens), P09471; 0.33% of 220,000 active; in the data active = binding response below about 49% or above about 150%; inactive = in between;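 note: fluorescent Galphao activated with aluminum fluoride binding bead-coupled RGS4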
RGS4-Gao HTS: modulators of RGS–Galpha-o binding, primary screen, biochemical, multiplexed beads, flow cytometry, RGS4/7/8/16/19; multiplexed bead flow cytometry; shares compounds with RGS16-Gao; 99% of 1,600 active; RGS4–Galpha-o binding response, % at 10 µM;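 note: fluorescently labeled Galpha-o bound to GDP with aluminium fluoride binding biotinylated RGS beads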
Biotin-avidin: disruption of biotin probe capture by avidin, counter-screen for RGS protein interaction modulators, biochemical, flow cytometry, bead-based; shares compounds with RGS16-Gao; streptavidin beads, fluorescein-biotin binding; AID 1783, 2009; 1,700 tested, under 10 active; inhibition, % at 10 µM;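 active = inhibition above 50%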;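 note: median green fluorescence of gated singlet beads compared with DMSO control wells; 0% = DMSO wells and 100% = complete loss of bead fluorescence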
RGS8-Gao confirm: RGS8-Galphao binding modulators, confirmation, biochemical, multiplexed bead flow cytometry, single concentration. shares compounds with RGS16-Gao. bead-based flow cytometry RGS8-Galphao binding, fluorescence; actives lie on both sides. binding response (% of control), % at 10 µM. 3% of 1,700 active; in the data active = binding response below about 72% or above about 130%; inactive = in between;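 note: Galphao activated as GDP AlF4 complex before binding bead RGS8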
RGS7-Gao single: RGS7-Galphao binding modulators, confirmation, biochemical, multiplexed bead flow cytometry, single concentration | response (percent of control binding), % at 10 µM | shares compounds with RGS16-Gao | 7.8% of 1,700 active | AID 1837, 2009 | bead-based flow cytometry RGS7-Galphao binding; actives lie on both sides; in the data active = response below about 75% or above about 130%; inactive = in between;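 note: fluorescent Galphao activated with GDP and aluminum fluoride binding bead-coupled RGS7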
RGS16-Gao conf: modulators of RGS16-Galphao protein binding, confirmation, biochemical, single concentration, multiplexed bead flow cytometry | response (% of control binding), % at 10 µM | AID 1838, 2009 | shares compounds with RGS16-Gao | bead-based flow cytometry; actives lie on both sides | 4% of 1,700 active; in the data active = response below about 74% or above about 130%; inactive = in between;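 note: Galphao activated as the GDP aluminium fluoride complex binding bead-coupled RGS16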
RGS4-Gao confirm: modulators of RGS4-Galphao protein binding, confirmation, biochemical, single concentration, multiplexed bead flow cytometry. actives lie on both sides. 4% of 1,700 active. binding response (% of control), % at 10 µM. shares compounds with RGS16-Gao. AID 1840, 2009; in the data active = binding response below about 74% or above about 130%; inactive = in between
RGS19-Gao conf: regulators of RGS19-Galphao binding, confirmation, biochemical, single point, multiplexed bead flow cytometry | shares compounds with RGS16-Gao | bead-based flow cytometry RGS19-Galphao binding; actives lie on both sides | response (percent of control binding), % at 10 µM | 5% of 1,700 active | AID 1841, 2009; in the data active = response below about 50% or above about 160%; inactive = in between;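 note: 100% = no compound control and 0% = blank background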
* = called active by the depositor; [ ] = remark or other dose. Rows were chosen to be rich in hits. Some 1.2% of all compounds tested hit in one or more screens of this group. Unless noted, the rule behind the calls is not given here.

CCOC(=O)C1CCCN(C(=O)Cn2sc3nc(C)cc(C)c3c2=O)C1 (stereo not drawn) was read as RGS16-Gao 17*, Avidin fluor 2, GSH fluor 18, RGS7-Gao reg 95, RGS8-Gao reg 58*, RGS4-Gao reg 90, RGS4-Gao HTS 90*, Biotin-avidin -1, RGS8-Gao confirm 61*, RGS7-Gao single 75*, RGS16-Gao conf 16*, RGS4-Gao confirm 73* and RGS19-Gao conf 15*.
For O=C1C(Cl)=C(N2CCCCC2)C(=O)C(Cl)=C1c1cnc(N2CCCCC2)s1 the results were RGS16-Gao 32, Avidin fluor 1, GSH fluor 3, RGS7-Gao reg 43*, RGS8-Gao reg 50*, RGS4-Gao reg 69, RGS4-Gao HTS 69*, Biotin-avidin 1, RGS8-Gao confirm 37*, RGS7-Gao single 16*, RGS16-Gao conf 27*, RGS4-Gao confirm 59* and RGS19-Gao conf -8.5*.
`O=C(CCl)Nc1ccccc1C(=O)NCc1ccccc1` gave RGS16-Gao 97, Avidin fluor 9, GSH fluor 16, RGS7-Gao reg inconclusive, RGS8-Gao reg 100 and RGS4-Gao reg 99.
Screening COc1cccc(NC(=O)NCCc2ccc(Cl)cc2)c1 returned RGS16-Gao 96, Avidin fluor 10, GSH fluor 19, RGS7-Gao reg 95, RGS8-Gao reg 95 and RGS4-Gao reg 96.
`C/C(=C\C(=O)C(F)(F)F)Nc1ccc(C)cc1` gave RGS16-Gao 598, Avidin fluor 5, GSH fluor 12, RGS7-Gao reg 117, RGS8-Gao reg 166*[activator], RGS4-Gao reg 120, RGS4-Gao HTS 120*, Biotin-avidin 0, RGS8-Gao confirm 99, RGS7-Gao single 101, RGS16-Gao conf 97, RGS4-Gao confirm 99 and RGS19-Gao conf 104.
CCOC(=O)Cc1csc(NC(=O)c2csc3c2CCCC3)n1 was read as RGS16-Gao 4, Avidin fluor 3, GSH fluor 25, RGS7-Gao reg 19*, RGS8-Gao reg 14*, RGS4-Gao reg 29*, Biotin-avidin -2, RGS8-Gao confirm 93, RGS7-Gao single 91, RGS16-Gao conf 89, RGS4-Gao confirm 92 and RGS19-Gao conf 88.
`Cc1ccc(S(=O)(=O)CCC(=O)Nc2ccc(S(=O)(=O)N(C)C)cc2)cc1` gave RGS16-Gao 94, Avidin fluor 20, GSH fluor 9, RGS7-Gao reg 94, RGS8-Gao reg 94 and RGS4-Gao reg 97.
For O=C(NCc1ccc2c(c1)OCO2)c1ccc(CSCc2ccccc2Cl)o1 the results were RGS16-Gao 9, Avidin fluor 7, GSH fluor 12, RGS7-Gao reg 48*, RGS8-Gao reg 75, RGS4-Gao reg 54, RGS4-Gao HTS 54*, Biotin-avidin 1, RGS8-Gao confirm 98, RGS7-Gao single 101, RGS16-Gao conf 101, RGS4-Gao confirm 103 and RGS19-Gao conf 106.
Screening CC(OC(=O)CCc1nc2ccccc2[nH]c1=O)c1ccccc1 (stereo not drawn) returned RGS16-Gao 113, Avidin fluor 23, GSH fluor 8, RGS7-Gao reg 103, RGS8-Gao reg 110 and RGS4-Gao reg 106.
For Cn1c(CSCc2ccc(Cl)cc2)nnc1SCC(=O)Nc1nccs1 the results were RGS16-Gao 109, Avidin fluor 20, GSH fluor 17, RGS7-Gao reg 103, RGS8-Gao reg 102 and RGS4-Gao reg 104.
`Cc1nc(SCC(=O)NCc2ccco2)c2c(=O)n(C)c(=O)n(CC(C)C)c2n1` gave RGS16-Gao 101, Avidin fluor 9, GSH fluor 14, RGS7-Gao reg inconclusive, RGS8-Gao reg 101 and RGS4-Gao reg 104.
`COCCCNC(=O)CN(c1cc(Cl)ccc1OC)S(C)(=O)=O` gave RGS16-Gao 101, Avidin fluor 10, GSH fluor 11, RGS7-Gao reg 101, RGS8-Gao reg 102 and RGS4-Gao reg 100.
CCn1c(C)nc2cc(C(=O)N/N=C/c3ccccc3)ccc21 was read as RGS16-Gao 98, Avidin fluor 13, GSH fluor 23, RGS7-Gao reg 97, RGS8-Gao reg 101 and RGS4-Gao reg 98.
Screening Fc1ccc(N/N=C/c2ccncc2)c(F)c1 returned RGS16-Gao 141, Avidin fluor 4, GSH fluor 14, RGS7-Gao reg 106, RGS8-Gao reg 117 and RGS4-Gao reg 104.
For Cc1ccc(C(=O)NNC(=O)c2ccc(C)cc2)cc1 the results were RGS16-Gao 111, Avidin fluor 25, GSH fluor 11, RGS7-Gao reg 109, RGS8-Gao reg 106 and RGS4-Gao reg 104.
`CCOC(=O)c1ccc(NC(=S)NCCc2ccc(OC)c(OC)c2)cc1` gave RGS16-Gao 99, Avidin fluor 8, RGS7-Gao reg inconclusive, RGS8-Gao reg 100 and RGS4-Gao reg 104.

Screens from PubChem BioAssay.
